IMPase Li cell – IMPase inhibition in cells with lithium potentiation | CHO-M1 cells, IP1 TR-FRET (IP-One), carbachol + lithium | Potency, µM (highest dose often 59.4 µM), without a hit: top-dose activity, negative = IMPase inhibition, usual class: inhibitors | 210,000 compounds, 0.35% hits | AID 1457; active = well fitted curve in the direction sought with a large enough effect; inconclusive = small, poorly fitted or top-dose-only effect, or another doubt; inactive = no such curve, though single readings can be large; an effect the other way counts as inactive or inconclusive;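 note: IP1 builds up when IMPase is blocked and the TR-FRET signal falls; potency is the fitted concentration of half-maximal effect; plate controls were basal vehicle for no effect and high inhibitor control for full effect; nearly all actives have a fitted effect of over 50% in size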
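Readout is a homogeneous TR-FRET IP1 immunoassay (Ex 320, Em 665 and 620), where raised cytosolic IP1 lowers signal. Cells were CHO-M1 treated 30 min at 37C with test compounds plus a little lithium; AC50 values came from Hill-equation fitting.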
ALDH1A1 inh – inhibitors of human aldehyde dehydrogenase 1A1 | Purified ALDH1A1, NADH fluorescence, propionaldehyde substrate | Potency, µM (series often up to 75.3 µM), for the others: at the highest dose activity, negative = inhibition, usual class: inhibitors | 220,000 compounds, 7.3% hits | AID 1030;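 note: potency is the fitted concentration of half-maximal effect; plate controls were no enzyme wells and a reference inhibitor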
NPSR antagonist – neuropeptide S receptor (human) antagonism, cAMP | Q6W5P4 | CHO-NPSR cells, cAMP TR-FRET, antagonist mode | Potency, µM (doses to about 38.3 µM), for inactives: at the top dose activity change, negative = inhibition, most hits filed as inhibitors | 220,000 compounds, 1% hits | AID 1461; active = well fitted curve in the direction sought with a large enough effect; inconclusive = small, poorly fitted or top-dose-only effect, or another doubt; inactive = no such curve, though single readings can be large; an effect the other way counts as inactive or inconclusive; note: potency is the fitted concentration of half-maximal effect; nearly all actives have a fitted effect of over 50% in size
Target sequence (Q6W5P4 whole entry, looked up): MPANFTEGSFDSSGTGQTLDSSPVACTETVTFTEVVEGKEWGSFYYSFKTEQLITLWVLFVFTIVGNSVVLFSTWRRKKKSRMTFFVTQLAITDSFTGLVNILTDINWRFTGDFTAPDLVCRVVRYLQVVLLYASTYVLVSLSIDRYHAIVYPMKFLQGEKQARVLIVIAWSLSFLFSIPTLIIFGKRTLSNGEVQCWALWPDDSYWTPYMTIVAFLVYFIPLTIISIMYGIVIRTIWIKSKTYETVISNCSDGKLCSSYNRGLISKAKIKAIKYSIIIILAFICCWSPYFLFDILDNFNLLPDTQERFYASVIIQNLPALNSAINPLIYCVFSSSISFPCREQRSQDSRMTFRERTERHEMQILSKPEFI
HPGD inh – inhibitors of human 15-hydroxyprostaglandin dehydrogenase (HPGD); P15428; purified HPGD, NADH fluorescence kinetic, PGE2 substrate; Potency, µM, without a hit: at the highest dose activity change, negative = inhibition, hits mostly inhibitors; 150,000 compounds, 4.3% hits; AID 894; note: potency is the fitted concentration of half-maximal effect
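20 nM HPGD preincubated 15 min at room temperature with compound in 50 mM Tris-HCl pH 8, 0.01% Tween 20. Started with 1 mM NAD+ and 30 uM prostaglandin E2; NADH fluorescence (360/450 nm) read 5 times over 30-s intervals, last minus first.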
IMPase inh – cell-permeable inhibitors of inositol monophosphatase (IMPase) | P97697 | CHO-M1 cells, IP1 accumulation, HTRF TR-FRET ratio | inhibition (IP1 accumulation), % at 46.1 µM | 120,000 tested, under 10 active; active = well fitted curve in the direction sought with a large enough effect in the signal ratio, not every such curve was filed as active; inconclusive = small, poorly fitted or top-dose-only effect, or a change in a side signal; inactive = no such curve, though single readings can be large or run the other way; the % refers to the signal ratio;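 note: cells stimulated with carbachol in lithium chloride buffer; plate controls were DMSO basal wells for no effect and reference inhibitor wells for full effect; higher means more IMPase inhibition seen as more IP1 and lower FRET ratio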
Target sequence (P97697 whole entry, looked up): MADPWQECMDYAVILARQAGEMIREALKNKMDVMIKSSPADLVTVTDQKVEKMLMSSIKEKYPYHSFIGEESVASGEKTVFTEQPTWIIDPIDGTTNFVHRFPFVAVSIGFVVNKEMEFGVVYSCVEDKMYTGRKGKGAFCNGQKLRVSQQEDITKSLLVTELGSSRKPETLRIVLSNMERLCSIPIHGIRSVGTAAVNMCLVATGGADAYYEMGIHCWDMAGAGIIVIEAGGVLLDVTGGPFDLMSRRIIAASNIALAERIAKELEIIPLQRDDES
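Seeded CHO-M1 cells were dosed with compound at up to 46 uM, stimulated with carbachol for 30 min, then lysed in IP-One detection reagents. Higher IP1 lowers the TR-FRET signal.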
PNC assembly inh – perinucleolar compartment assembly inhibition; PC3M PTB-GFP, PNC prevalence imaging, 16 h; hits give low values; 140,000 compounds, 3.1% hits; activity change (PNC), negative = inhibition, % at 10 µM; AID 2417;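 active = readout at or below -70, meaning at least 70% loss of cells showing the perinucleolar compartment, a nuclear body marking cancer cells; inconclusive = readout between -30 and a set limit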;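 note: plate controls were DMSO wells for no effect and camptothecin positive control wells for full effect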
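Compounds are pinned in duplicate onto adhered PC3M cells stably expressing GFP-tagged PTB and incubated 16 h at 37 C. Cells are then fixed, nuclei stained with Hoechst, and PNC-positive cells counted.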
Numbers without * were called inactive; ? = inconclusive; · = no result shown; [ ] = dose if it differs, or a comment. Most compounds without a hit are left out; they make up all but 11% or so of the library. Unless noted, calls come from the whole dose curve; as a rule, active = well fitted inhibition curve with a large enough effect (not every such curve was filed as active); inconclusive = small, poorly fitted or top-dose-only effect, or another doubt; inactive = no such curve, though single readings can be large or run the other way. Unless noted, % is set by controls: 0 for no effect and ±100 for the full control effect.

SMILES | IMPase Li cell | ALDH1A1 inh | NPSR antagonist | HPGD inh | IMPase inh | PNC assembly inh
COc1ccccc1-n1cnnc1SCC(=O)c1cc(C)n(Cc2cccs2)c1C | -8%[38.3 µM] | 1.3µM* | -14%[46.1 µM] | -19% | 4 | ?
Cc1nnc(-c2cnn(-c3ccccc3)c2N)n1Cc1ccncc1 | -3%[38.3 µM] | -4% | -4%[46.1 µM] | -7% | -3 | 18
O=C(NCc1ccco1)c1cccnc1-c1nc2ccccc2s1 | 29%[38.3 µM] | 8.9µM* | -14%[46.1 µM] | 16µM* | -2 | -11
CCn1c(SCC(=O)Nc2ccc(NC(=O)c3ccco3)c(OC)c2)nc2ccccc2c1=O | 13µM* | ? | 18%[46.1 µM] | ? | 5 | -28
Cc1nnc(OC(C)C)c2nn(-c3ccccc3F)c(C)c12 | 23%[38.3 µM] | 2% | 9%[46.1 µM] | -3% | 1 | 1
COc1ccccc1C(=O)Nc1ccc(CN2CCCCC2)cc1 | 22%[38.3 µM] | 3% | 0%[46.1 µM] | 0% | 12 | 23
CCCCOC(=O)c1ccc(NC(=O)CSc2nncn2C)cc1 | · | ? | -1%[46.1 µM] | · | 10 | 54
C/C(=N\n1c(C)cc(C)c(C#N)c1=O)c1cccs1 | -2%[38.3 µM] | -3% | -11%[46.1 µM] | -4% | 2 | 21
COc1ccc2c(c1)c(C(=O)CN1CCN(C(=O)c3ccco3)CC1)c(C)n2C | -16%[38.3 µM] | ? | -5%[46.1 µM] | 4% | 8 | -22
CC(C)N(C(=O)CSc1nnc(NC(=O)C2CCC2)s1)C(C)C | 22%[38.3 µM] | -3% | 19%[46.1 µM] | -11% | -4 | -102*
Cc1cc(C)c2[nH]c(=O)c(CN(Cc3ccco3)C(=O)c3cccs3)cc2c1 | -1%[38.3 µM] | 18µM* | ? | ? | 4 | -20
COc1cc(/C=N\NC(=O)c2ccccc2F)ccc1Oc1ccc([N+](=O)[O-])cn1 | · | · | -11% | · | · | ·
CCOc1cc(/C=N/NC(=O)CN2CCOCC2)ccc1OCc1ccccc1 | 2% | -4% | -1% | -18% | · | 0
CN(c1cccc(NC(=O)CN(c2ccc(Cl)c(Cl)c2)S(=O)(=O)c2ccccc2)c1)S(C)(=O)=O | 1% | -3% | -29%[46.1 µM] | -6% | 13 | -100*
COc1cccc(-c2ccc3ncnc(NCCc4c[nH]c5ccc(OC)cc45)c3c2)c1 | 23% | -7% | · | · | · | ·
CN(CCc1ccccn1)C(=S)Nc1ccc(Cl)cc1Cl | 4% | 11% | 5% | · | · | ·
CCN(CC)C(=O)CP(=O)(c1ccccc1)c1ccccc1 | 5%[38.3 µM] | 15% | -9%[46.1 µM] | 1% | -11 | 4
CCOC(=O)CSc1nc2cc3c(cc2cc1C#N)OCO3 | 0%[38.3 µM] | -2% | 18%[46.1 µM] | -12% | 7 | -127*
CCc1ccc(C2NC(=S)NC3=C2C(=O)CC(C)(C)C3)cc1 (stereo not drawn) | -1% | 2.5µM* | -12% | -10% | -9 | ?
CC1=NN(c2ccc(C(=O)O)cc2)C(=O)/C1=C\c1ccc(OC(=O)c2cccs2)cc1 | 4% | 2.2µM* | -24% | · | · | ·
CN1/C(=C\C=N\NC(=O)c2cccnc2)C(C)(C)c2ccccc21 | 10% | 2% | -29% | · | · | ·
Cc1cc(NC(=O)CSc2ccc3nnc(CCNC(=O)c4ccccc4)n3n2)no1 | -5% | 0% | 19% | · | · | ·
N#Cc1c2n(c(=O)[nH]c1=O)CCCCC2 | 4% | 8% | -11%[46.1 µM] | -2% | -1 | -15
CC(Sc1nnnn1-c1ccccc1)C(=O)Nc1ccc(Cl)cn1 (stereo not drawn) | 26%[38.3 µM] | 5µM* | -6%[46.1 µM] | -12% | 4 | 13
CC(=O)c1cccc(NC(=O)N2CCCC2C(=O)Nc2ccc3c(c2)OCCO3)c1 (stereo not drawn) | 15% | -8% | -3% | · | · | ·
SMILES | IMPase Li cell | ALDH1A1 inh | NPSR antagonist | HPGD inh | IMPase inh | PNC assembly inh
O=C(O)c1cccc(CN2C(=O)SC(Nc3ccccc3)C2=O)c1 (stereo not drawn) | -15%[38.3 µM] | 7.1µM* | -2%[46.1 µM] | -10% | -9 | -5
CC(/C=C/c1ccc(N(C)C)cc1)=N/N=C1/NC(=O)CC(C(=O)Nc2ccc(Cl)cc2)S1 (stereo not drawn) | -1% | 25µM* | -19% | -23% | · | 13
CCS(=O)(=O)N1Cc2ccccc2CC1C(=O)Nc1nc2c(C)cccc2s1 (stereo not drawn) | 8% | -7% | -2% | -16% | · | 26
COc1ccc(NC(=O)/C(C#N)=C\c2cc(C)n(-c3ccc4c(c3)OCO4)c2C)cc1 | 4% | -3% | 2% | -16% | · | -124*
Cc1cc(/C=C2/NC(=O)N(Cc3ccccc3F)C2=O)c(C)n1C | 1% | 1.1µM* | -5% | -14% | · | ?
CC(C)(CO)NCC(=O)Nc1cc(C(F)(F)F)cc(NC(=O)CNC(C)(C)CO)c1Cl | -9% | 1% | 10% | -2% | · | 24
CCOc1ccc(S(=O)(=O)NCC(=O)N(C)Cc2cccnc2)cc1 | 24%[38.3 µM] | ? | -7%[46.1 µM] | ? | 1 | ?
Cc1ccc(CNC(=O)C23CN(Cc4ccccc4)CC2C(c2ccc([N+](=O)[O-])cc2)=NO3)cc1 (stereo not drawn) | -8%[38.3 µM] | ? | -16%[46.1 µM] | -14% | 6 | ?
COc1ccc(CCN2C(=O)CC(NNc3ccc([N+](=O)[O-])cc3)C2=O)cc1OC (stereo not drawn) | 5% | 10µM* | -17% | · | · | ·
CC(C)CN=Cc1c(O)c([N+](=O)[O-])cc2oc3c(c12)CCCC3 | 12% | 28µM* | ? | -15% | 5 | 0
Cn1c(-c2c(N)n(CCCc3ccccc3)c3nc4ccccc4nc23)nc2ccccc21 | 10µM* | ? | -13%[46.1 µM] | ? | ? | 4
Cc1ccc(CSCCNC(=O)CN(c2cccc(C)c2C)S(=O)(=O)c2ccccc2)cc1 | · | · | · | · | 7 | ·
CC1(C)OC(=O)C(=CNC(Cc2c[nH]c3ccccc23)C(=O)O)C(=O)O1 (stereo not drawn) | -2%[38.3 µM] | 25µM* | -4%[46.1 µM] | -5% | -7 | 6
O=C(OCc1cc(=O)n2c(n1)sc1ccccc12)c1ccc(O)cc1 | 3% | -2% | -3% | 14µM* | · | 44
O=C(CCC(=O)OCC(=O)c1ccc([N+](=O)[O-])cc1)NC1CCCCC1 | 2% | 2.8µM* | 18% | -20% | · | 29
CCOC(=O)c1cnc2c(Cl)cc(Cl)cc2c1Nc1cc(C(=O)O)ccc1C | · | · | · | · | -2 | ·
NNc1nncc2ccccc12 | 17% | 11% | 0%[46.1 µM] | -18% | 0[20.6 µM] | ·
COc1ccc(S(=O)(=O)NNC(=O)c2sccc2-n2cccc2)cc1 | 0% | 2.8µM* | 3% | · | · | ·
CCOC(=O)C1(Cc2ccccc2Cl)CCN(S(=O)(=O)N(C)C)CC1 | 10% | 8.9µM* | 48% | · | · | ·
CCOC(=O)N1N=C(c2ccccc2)CC1(O)C(F)(F)F (stereo not drawn) | 1%[38.3 µM] | 2% | 6%[46.1 µM] | -3% | -1 | 28
C=CCc1ccccc1OCCn1ccnc1 | 26%[38.3 µM] | -18% | -11%[46.1 µM] | -15% | -1 | 5
COc1ccc(CNC(=O)c2cccc(N(C)C)c2)cc1 | 0%[38.3 µM] | ? | -11%[46.1 µM] | -8% | 1 | -83*
CCOC(=O)c1ccc([N+](=O)[O-])cc1NC(C)=O | 3% | 12% | 17% | 4% | · | -92*
c1nc(NCC2(N3CCOCC3)CCCCC2)c2ccsc2n1 | 14% | 4% | 9%[46.1 µM] | -18% | 10 | -100*
Clc1ccc(OCCCc2nc(-c3ccncc3)no2)c(Cl)c1 | 20%[38.3 µM] | -4% | -15%[46.1 µM] | 28µM* | 5 | 4
Cc1ccc(S(=O)(=O)/C(=C/Cl)NC(=O)c2ccccc2)cc1 | 2% | 7.9µM* | -10% | -3% | · | 10

From PubChem BioAssay
